# Measurements taken from the supplement of paper PMC9135407.
# “And” between values parts separate entries of the source, which are not always exact repeats. Equal entries are not always repeated. Structures can show the parent of a compound that is named as a salt. The whole screen tested about 5,800 compounds, of which about 620 (11%) showed activity. What follows is part of a selection rich in actives, with near analogues and random picks from the rest. A number with no mark means an inactive call.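 How the source made its calls: active = score above a cut-off or among the top three wells of a plate; in these data no inactive exceeds 0.85.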
# Tested on: primary human hepatic stellate cells (donor 1)
# Assay: scaled lipid accumulation score (0 = DMSO-like, 1 = nortriptyline-like); higher = stronger HSC inactivation (lipid re-accumulation), active = hit call of the paper
# Settings: 48 h
# [1] = library stock concentration: 1 mM
# [2] = library stock concentration: 10 mM
# [3] = library stock concentration: 3.33 mM
# [4] = library stock concentration: 80 uM
# [5] = library stock concentration: 400 uM
# [6] = library stock concentration: 2 mM
smiles,measurement,setting,value
CCCCCCCCCCCC1N[C@H](C(=O)O)CS1 (stereo partly specified),scaled lipid accumulation score,[1],≤ 0
CCCCC[C@H](O)/C=C/[C@@H]1[C@H](CCCCCCC(=O)O)[C@H](O)C[C@H]1O [8-iso Prostaglandin F1.beta.],scaled lipid accumulation score,[1],≤ 0
Cc1[nH]ccc2c1[nH]c1cc(=O)ccc12 [Harmol hydrochloride monohydrate],scaled lipid accumulation score,,0.689
"O=C(O)CCC/C=C\C[C@H]1C(=O)C=C[C@@H]1CC[C@@H](O)CCc1ccccc1 [17-phenyl trinor-13,14-dihydro Prostaglandin A2]",scaled lipid accumulation score,[1],≤ 0
CNCc1ccc(C)c(NC(=O)c2ccc(Nc3nc(-c4ccccc4)c4ccccc4n3)cc2)c1 [listing 1 of 2 here],scaled lipid accumulation score,[2],0.17
Cc1cc(Nc2ccc(NC(=O)c3ccc(Nc4ccnc5ccccc45)cc3)cc2)nc(N)n1,scaled lipid accumulation score,[3],0.147
same,scaled lipid accumulation score,[2],≤ 0
CNCc1ccc(C)c(NC(=O)c2ccc(Nc3nc(-c4ccccc4)c4ccccc4n3)cc2)c1 [listing 2 of 2 here],scaled lipid accumulation score,[3],1.14 (active)
CCC(C)(Oc1ccc(C2(c3ccc(OC(C)(CC)C(=O)O)cc3)CCCCC2)cc1)C(=O)O (stereo unspecified) [Clinofibrate],scaled lipid accumulation score,[3],≤ 0
same,scaled lipid accumulation score,[2],≤ 0
CNCC[C@H](Oc1cccc2ccccc12)c1cccs1,scaled lipid accumulation score,[2],0.953 (active)
CN(C)[C@@H](CCOc1cccc2ccccc12)c1ccccc1 [Dapoxetine HCl],scaled lipid accumulation score,[3],0.506
same,scaled lipid accumulation score,[2],0.625
CNCC[C@H](Oc1cccc2ccccc12)c1cccs1.Cl [Duloxetine hydrochloride],scaled lipid accumulation score,library stock concentration: 6 mM,1.05 (active)
CNCC[C@@H](Oc1ccccc1C)c1ccccc1 [Atomoxetine HCl],scaled lipid accumulation score,[3],0.319
same,scaled lipid accumulation score,[2],0.514
CNCC[C@@H](Oc1ccccc1C)c1ccccc1 [Tomoxetine],scaled lipid accumulation score,[2],0.59
CNCC[C@@H](Oc1ccccc1C)c1ccccc1 [Atomoxetine hydrochloride],scaled lipid accumulation score,library stock concentration: 7.2 mM,0.064
CNCC[C@H](Oc1cccc2ccccc12)c1cccs1 [Duloxetine],scaled lipid accumulation score,[2],1.39 (active)
CNCCC(Oc1ccccc1OC)c1ccccc1 (stereo unspecified) [Nisoxetine hydrochloride],scaled lipid accumulation score,,0.246
same,scaled lipid accumulation score,[2],0.751 and 0.328
CNCC[C@H](Oc1cccc2ccccc12)c1cccs1 [Duloxetine HCl],scaled lipid accumulation score,[3],0.357
same,scaled lipid accumulation score,[2],0.796
CNCC[C@@H](Oc1ccccc1C)c1ccccc1 [Tomoxetine hydrochloride],scaled lipid accumulation score,[2],0.484
Nc1n[nH]c(N)c1N=Nc1ccc(O)cc1 [Cdk9 Inhibitor II],scaled lipid accumulation score,[3],≤ 0
O=C(O)Cn1c(C(=O)Nc2nc(-c3ccccc3Cl)cs2)cc2ccccc21,scaled lipid accumulation score,[2],≤ -0.001
CC1=CC(=O)C2=C(C)CC[C@@H]3[C@H](OC(=O)[C@H]3C)[C@@H]12 [Leucomisine],scaled lipid accumulation score,,≤ 0
CCCCC[C@H](O)/C=C/[C@H]1C(=O)C[C@H](O)[C@@H]1CCCCCCC(=O)O [Prostaglandin D1],scaled lipid accumulation score,[1],0.018
CCCCC[C@H](O)/C=C/[C@H]1C(=O)C=C[C@@H]1C/C=C\CCCC(=O)O [Prostaglandin J2],scaled lipid accumulation score,[1],≤ 0 and ≤ -0.021
C[C@]1(O)C[C@@H](c2nc(-c3ccc4ccc(-c5ccccc5)nc4c3)c3c(N)nccn32)C1 [OSI-906 (Linsitinib)],scaled lipid accumulation score,[3],≤ 0
same,scaled lipid accumulation score,[2],≤ 0
C[C@]1(O)C[C@@H](c2nc(-c3ccc4ccc(-c5ccccc5)nc4c3)c3c(N)nccn32)C1,scaled lipid accumulation score,[4],0.05
same,scaled lipid accumulation score,[5],≤ -0.009
same,scaled lipid accumulation score,[6],≤ -0.009
same,scaled lipid accumulation score,[2],≤ -0.009
Cl.O=S(=O)(c1cccc2c(Cl)cccc12)N1CCCNCC1 [ML 9 hydrochloride],scaled lipid accumulation score,[2],0.941 (active)
NCCCCCCCCCCNS(=O)(=O)c1cccc2c(Cl)cccc12 [A-7 hydrochloride],scaled lipid accumulation score,[2],0.41
Cl.O=S(=O)(c1cccc2c(Cl)cccc12)N1CCCNCC1,scaled lipid accumulation score,[2],0.935 (active)
CC1CNCCN1S(=O)(=O)c1cccc2cnccc12 (stereo unspecified),scaled lipid accumulation score,[2],0.081
CCCCCCCC/C=C\CCCCCC(=O)OC [cis-7-Hexadecenoic Acid methyl ester],scaled lipid accumulation score,[1],≤ 0
CNc1nc(Nc2cn(C(C)(C)C#N)nc2C)ncc1C(F)(F)F,scaled lipid accumulation score,[3],≤ -0.009
same,scaled lipid accumulation score,[2],0.132
N[C@@H]1[C@H]2CN(c3nc4c(cc3F)c(=O)c(C(=O)O)cn4-c3ccc(F)cc3F)C[C@@H]12 [Trovafloxacin mesylate],scaled lipid accumulation score,[2],0.112
CCCCCCCCCC(=O)NC(CN1CCOCC1)C(O)c1ccccc1 (racemic),scaled lipid accumulation score,[1],≤ -0.021
Cc1ccc(C(=O)Cn2c3c(sc2=N)CCCC3)cc1 [Pifithrin-.alpha.],scaled lipid accumulation score,[1],≤ 0
O=C(O)CCC/C=C\C[C@@H]1[C@@H](/C=C/[C@@H](O)CCc2cccc(C(F)(F)F)c2)[C@H](O)C[C@@H]1O [17-trifluoromethylphenyl trinor Prostaglandin F2.alpha.],scaled lipid accumulation score,[1],≤ 0
CCN(CC)C(=O)CCC/C=C\C[C@@H]1[C@@H](/C=C/[C@@H](O)CCc2ccccc2)[C@H](O)C[C@@H]1O [17-phenyl trinor Prostaglandin F2.alpha. diethyl amide],scaled lipid accumulation score,[1],≤ 0
"CCS(=O)(=O)N(C)[C@H]1c2cc(C#N)ccc2OC(C)(C)[C@@H]1O [(-)-[3R,4S]-Chromanol 293B]",scaled lipid accumulation score,[2],0.037
NC(CCC(=O)NC(CSN=O)C(=O)NCC(=O)O)C(=O)O [S-Nitroso-L-glutathione],scaled lipid accumulation score,[1],0.026
CNS(=O)(=O)c1ccc(NC(=O)c2ccccc2C(=O)O)cc1 [Phthalysulfathiazole],scaled lipid accumulation score,library stock concentration: 4.8 mM,≤ 0
O=C1C(SCCO)=C(SCCO)C(=O)c2ccccc21 [listing 1 of 3 here],scaled lipid accumulation score,[2],1.2 (active)
N[C@@H](CO)c1ccccc1 [(R)-(-)-2-Phenylglycinol],scaled lipid accumulation score,[1],≤ 0
O=C1c2cccc(O)c2C(=O)c2c(O)cccc21 [Danthron],scaled lipid accumulation score,library stock concentration: 8.3 mM,0.038
O=C1C(SCCO)=C(SCCO)C(=O)c2ccccc21 [listing 2 of 3 here],scaled lipid accumulation score,[2],0.156
O=C1C(SCCO)=C(SCCO)C(=O)c2ccccc21 [listing 3 of 3 here],scaled lipid accumulation score,library stock concentration: 16.1 mM,1.05 (active)
CCN(c1ccccc1)c1cc(=NC)n(C)c(C)n1,scaled lipid accumulation score,[2],≤ 0
CN(C)CCCCCCOc1ccc(-n2ccnc2)cc1,scaled lipid accumulation score,[1],0.054 and 0.003
NC(N)=N[C@@H](CCC(=O)O)C(=O)O [alpha-Guanidinoglutaric acid],scaled lipid accumulation score,[2],≤ -0.007
NC(N)=N[C@@H](CCC(=O)O)C(=O)O [.alpha.-Guanidinoglutaric Acid],scaled lipid accumulation score,[1],≤ 0
O=C(Nc1cccc(C(F)(F)F)c1)Nc1cc(S(=O)(=O)NC2CC2)ccc1-c1ccsc1,scaled lipid accumulation score,[3],0.022
same,scaled lipid accumulation score,[2],0.632
OC(CC1c2ccccc2-c2cncn21)C1CCCCC1 (stereo unspecified),scaled lipid accumulation score,[3],≤ -0.009
same,scaled lipid accumulation score,[2],0.209
Cc1ccc(Nc2c(F)cccc2Cl)c(CC(=O)O)c1,scaled lipid accumulation score,[2],≤ 0
Cc1ccc(Nc2c(F)cccc2Cl)c(CC(=O)O)c1 [Lumiracoxib],scaled lipid accumulation score,[3],≤ 0
same,scaled lipid accumulation score,[2],0.025
CCCCC[C@H](O)/C=C/[C@@H]1c2cc(CCCCC(=O)O)n(-c3ccccc3)c2C[C@H]1O [Piriprost (potassium salt)],scaled lipid accumulation score,[1],≤ 0
O=c1c2ccccc2nc2n1CCc1c-2[nH]c2ccccc12 [Rutaecarpine] [listing 1 of 2 here],scaled lipid accumulation score,[2],0.975 (active)
CN1CCc2ccccc2Cc2[nH]c3ccccc3c2CC1,scaled lipid accumulation score,[2],0.244
O=c1c2ccccc2nc2n1CCc1c-2[nH]c2ccccc12 [Rutaecarpine] [listing 2 of 2 here],scaled lipid accumulation score,[3],≤ 0
same,scaled lipid accumulation score,[2],0.58
CCC(CC)(NC(=O)C(C)C)C(=O)N[C@@H](CCCN=C(N)N)C(=O)NC1(C(=O)NC(c2ccc(F)cc2)c2ccc(F)cc2)CCCC1,scaled lipid accumulation score,[3],≤ -0.009
same,scaled lipid accumulation score,[2],≤ 0
Cc1cnc(-c2cc(N3CCN(C(=O)CCS(C)(=O)=O)CC3)ncc2Cl)c(C)c1,scaled lipid accumulation score,[3],≤ 0
same,scaled lipid accumulation score,[2],≤ 0
CCC(C)[C@H](NC(=O)[C@H](CCCCN)NC(=O)[C@H](CCCCN)NC(=O)[C@H](C)NC(=O)[C@H](CC(C)C)NC(=O)[C@H](C)NC(=O)[C@H](C)NC(=O)[C@H](CC(C)C)NC(=O)[C@H](C)NC(=O)[C@H](CCCCN)NC(=O)[C@H](CC(C)C)NC(=O)[C@H](CC(N)=O)NC(=O)[C@@H](N)[C@@H](C)CC)C(=O)N[C@@H](CC(C)C)C(N)=O (stereo partly specified) [Mastoparan],scaled lipid accumulation score,library stock concentration: 3 mM,≤ -0.012
CNC(=O)Nc1ccc(-c2nc(N3CC4CCC(C3)O4)c3cnn(C4CCC5(CC4)OCCO5)c3n2)cc1,scaled lipid accumulation score,[4],≤ 0
same,scaled lipid accumulation score,[5],0.006
same,scaled lipid accumulation score,[6],≤ 0
same,scaled lipid accumulation score,[3],≤ 0
same,scaled lipid accumulation score,[2],0.733 and 0.772
COC(=O)Nc1ccc(-c2nc(N3CCOCC3)c3cnn(C4CCN(C(=O)OC)CC4)c3n2)cc1,scaled lipid accumulation score,[3],≤ 0
same,scaled lipid accumulation score,[2],≤ 0
c1cncc(CN2CCC(n3ncc4c(N5CCOCC5)nc(-c5ccc6[nH]ccc6c5)nc43)CC2)c1,scaled lipid accumulation score,[3],1.19 (active)
same,scaled lipid accumulation score,[2],1.19 (active)
CN(C)[C@@H]1C(O)=C(C(=O)NCNCCCC[C@H](N)C(=O)O)C(=O)[C@@]2(O)C(O)=C3C(=O)c4c(O)cccc4[C@@](C)(O)[C@H]3C[C@@H]12 [Lymecycline],scaled lipid accumulation score,,0.003
CC(C)(C)OC(=O)Nc1cccc2[nH]ccc12 [(1H-Indol-4-yl)-Carbamic Acid tert-butyl ester],scaled lipid accumulation score,[1],≤ 0
C[C@@H](N)c1ccc(C(=O)Nc2ccnc3[nH]ccc23)cc1,scaled lipid accumulation score,[4],≤ -0.009
same,scaled lipid accumulation score,[5],≤ -0.009
same,scaled lipid accumulation score,[6],0.069
C[C@@H](N)c1ccc(C(=O)Nc2ccnc3[nH]ccc23)cc1.Cl.Cl,scaled lipid accumulation score,[2],1.13 (active)
